RECQ1 helicase – qHTS Assay for Inhibitors of RecQ-Like Dna Helicase 1 (RECQ1); 240,000 compounds, 0.54% hits; ATP-dependent DNA helicase Q1 (Homo sapiens), P46063; Potency, µM (series often up to 57.3 µM), actives largely listed as inhibitors; AID 2549, 2010; RECQ1 DNA unwinding, red fluorescence kinetic read; further: nearly all actives have a fitted effect of over 30% in size
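RECQ1T1 50 nM; forked duplex (20 bp + 30-nt ss tails) 200 nM, ATP 2 mM final; pH 8.0, 2 mM MgCl2, 2.5 ug/ml poly(dI-dC); 15 min compound preincubation; discontinuous kinetic read over 2 h at RT.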
BLM helicase inh – qHTS Assay for Inhibitors of Bloom's syndrome helicase (BLM); AID 2528, 2010; recombinant BLM DNA unwinding, fluorescence dequenching; Potency, µM (doses to about 56.1 µM), most hits filed as inhibitors; RecQ-like DNA helicase BLM (Homo sapiens), P54132; 350,000 compounds, 0.2% hits; further: nearly all actives have a fitted effect of over 35% in size
Target sequence (P54132 whole entry, looked up): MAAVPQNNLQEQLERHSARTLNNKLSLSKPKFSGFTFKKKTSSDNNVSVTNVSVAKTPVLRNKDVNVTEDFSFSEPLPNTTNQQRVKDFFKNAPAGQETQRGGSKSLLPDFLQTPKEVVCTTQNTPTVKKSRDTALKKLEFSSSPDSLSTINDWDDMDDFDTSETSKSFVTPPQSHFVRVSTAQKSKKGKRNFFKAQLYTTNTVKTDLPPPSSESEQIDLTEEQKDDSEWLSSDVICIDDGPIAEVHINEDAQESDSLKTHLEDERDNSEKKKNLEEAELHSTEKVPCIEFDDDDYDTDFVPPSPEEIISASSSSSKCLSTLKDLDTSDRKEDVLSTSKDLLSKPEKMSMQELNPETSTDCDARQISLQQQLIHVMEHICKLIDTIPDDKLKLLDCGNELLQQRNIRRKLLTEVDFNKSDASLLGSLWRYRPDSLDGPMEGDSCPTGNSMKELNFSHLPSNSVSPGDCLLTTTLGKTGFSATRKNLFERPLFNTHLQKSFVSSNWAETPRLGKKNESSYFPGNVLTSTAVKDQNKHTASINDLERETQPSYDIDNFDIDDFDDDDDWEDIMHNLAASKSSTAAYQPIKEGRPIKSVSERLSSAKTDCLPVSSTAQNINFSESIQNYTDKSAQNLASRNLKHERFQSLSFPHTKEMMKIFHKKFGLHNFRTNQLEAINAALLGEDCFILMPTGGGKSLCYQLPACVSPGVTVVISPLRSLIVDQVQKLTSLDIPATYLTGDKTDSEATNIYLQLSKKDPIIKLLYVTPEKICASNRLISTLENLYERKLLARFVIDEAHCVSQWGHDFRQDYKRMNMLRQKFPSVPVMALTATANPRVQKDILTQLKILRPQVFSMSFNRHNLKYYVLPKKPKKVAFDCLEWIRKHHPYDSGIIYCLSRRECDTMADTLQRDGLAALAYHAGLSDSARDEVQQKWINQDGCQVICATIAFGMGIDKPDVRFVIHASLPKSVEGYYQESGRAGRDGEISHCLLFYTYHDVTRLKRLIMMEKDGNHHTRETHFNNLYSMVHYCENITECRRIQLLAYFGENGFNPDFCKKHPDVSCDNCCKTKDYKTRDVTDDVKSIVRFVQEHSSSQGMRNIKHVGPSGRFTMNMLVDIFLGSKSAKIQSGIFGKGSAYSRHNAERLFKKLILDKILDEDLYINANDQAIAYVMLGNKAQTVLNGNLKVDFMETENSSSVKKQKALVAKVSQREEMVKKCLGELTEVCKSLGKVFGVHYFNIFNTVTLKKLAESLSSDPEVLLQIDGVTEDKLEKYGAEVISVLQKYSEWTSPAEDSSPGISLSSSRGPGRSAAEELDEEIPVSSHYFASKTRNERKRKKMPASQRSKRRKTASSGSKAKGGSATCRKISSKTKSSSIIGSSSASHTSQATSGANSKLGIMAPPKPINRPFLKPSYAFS
TDP1 block – qHTS Assay for Inhibitors of Tyrosyl-DNA Phosphodiesterase (TDP1) | Tyrosyl-DNA phosphodiesterase 1 (Homo sapiens), Q9NUW8 | recombinant TDP1, AlphaScreen DNA substrate cleavage | Potency, µM (doses to about 130 µM), actives largely listed as inhibitors | 350,000 compounds, 0.28% hits | AID 485290, 2010; further: nearly all actives have a fitted effect of over 40% in size
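Tdp1 1 nM final; 15 min RT w/ cpd; substrate 15 nM, 5 min; beads 10 ug/ml, 10 min; AlphaScreen read. Neg ctrl: no enzyme.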
JMJD2E inh – qHTS Assay for Inhibitors of Human Jumonji Domain Containing 2E (JMJD2E); JMJD2E catalytic domain, FDH-coupled NADH fluorescence (FDH is formaldehyde dehydrogenase); Lysine-specific demethylase 4E (Homo sapiens), B2RXH2; AID 2147, 2009; 230,000 compounds, 1.6% hits; Potency, µM (highest dose often 57.1 µM), actives largely listed as inhibitors; active means well fitted inhibition curve with a large enough effect, not every such curve was filed as active; inconclusive means small, poorly fitted or top-dose-only effect, or another doubt; inactive means no such curve, though single readings can be large or run the other way; further: nearly all actives have a fitted effect of over 50% in size
APE1 inh – qHTS Assay for Inhibitors of the Human Apurinic/apyrimidinic Endonuclease 1 (APE1). recombinant APE1, TAMRA/BHQ-2 abasic DNA cleavage fluorescence. 350,000 compounds, 0.35% hits. Potency, µM (series often up to 65.8 µM), actives largely listed as inhibitors. DNA repair nuclease/redox regulator APEX1 (Homo sapiens), P27695; further: nearly all actives have a fitted effect of over 55% in size
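Substrate: short duplex with […] THF abasic site, 5'-TAMRA and 3'-BHQ-2, 50 nM final. APE1 at 0.75 nM, preincubated 15 min RT with compound. Fluorescence increase from first to third read measured activity.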
L3MBTL1 block – qHTS Assay for the Inhibitors of L3MBTL1; Lethal(3)malignant brain tumor-like protein 1 (Homo sapiens), Q9Y468; AlphaScreen L3MBTL1–H3K9me1 peptide binding; Potency, µM (series often up to 57.1 µM), hits mostly inhibitors; 230,000 compounds, 0.66% hits; further: nearly all actives have a fitted effect of over 60% in size
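L3MBTL1 (50 nM) pre-complexed 30 min with biotinylated H3(1-15)K9me1 peptide (75 nM), then compounds added for 30 min at room temperature; AlphaScreen streptavidin donor/nickel chelate acceptor beads (10 ug/mL final) read after 30 min dark incubation.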
Numbers stand for hits; – = inactive; ? = inconclusive; · = no result given; ! = a repeat was not active. The entries come from a sample that favours hits as a whole. Unless noted, the call rests on the fitted dose curve; in most records, active means well fitted curve in the direction sought with a large enough effect; inconclusive means small, poorly fitted or top-dose-only effect, or another doubt; inactive means no such curve, though single readings can be large; an effect the other way counts as inactive or inconclusive.

SMILES	RECQ1 helicase	BLM helicase inh	TDP1 block	JMJD2E inh	APE1 inh	L3MBTL1 block
CCC(=O)OCC(=O)C1(OC(=O)CC)C(C)CC2C3CCC4=CC(=O)C=CC4(C)C3(Cl)C(O)CC21C (stereo not given)	–	–	–	–	–	·
O=C(CCN1C(=O)/C(=C\c2ccccc2)SC1=S)Nc1ccc(C(=O)O)cc1	·	–	·	·	–	·
CN1CCN(c2ccc(CNS(=O)(=O)Cc3ccc(Cl)cc3)cc2)CC1	–	–	–	–	–	4.47µM
CCOc1cc(C2C3=C(CCCC3=O)NC3=C2C(=O)CCC3)ccc1OCCO	–	–	–	31.6µM	–	·
COc1ccc(N2CCN(c3oc(/C=C/c4ccc(F)cc4)nc3C#N)CC2)cc1	·	–	–	·	·	·
O=C(Nc1ccccc1[N+](=O)[O-])c1csnn1	·	–	–	·	·	·
O=C1/C(=C/Nc2ccc3c(c2)OCO3)CCc2ccccc21	–	–	–	14µM	–	·
CNc1ncnc2c1ncn2[C@@H]1O[C@H](COP(=O)(O)O)[C@@H](O)[C@H]1O	–	·	–	·	–	·
CCOC(=O)c1ccc(NC(=O)CN2C(=O)C(C)SC(C)C2=O)cc1 (stereo not given)	–	–	–	–	–	–
COc1cc(/C=C(\C#N)C(=O)Nc2cccc3ncccc23)cc(OC)c1OC	–	–	–	?	–	–
N#C/C(=C\c1ccc(O)c(O)c1)C(=O)Nc1cccc2ncccc12	·	12.6µM	·	·	2.99µM	·
Cc1cccc(-n2c3nc(=O)[nH]c(=O)c-3cc3cc([N+](=O)[O-])ccc32)c1	–	–	–	?	–	–
CCC(CC)C(=O)Nc1cc(-c2cccc(C)c2)nn1-c1ccccc1	·	–	–	·	·	·
CCNc1nc(NCC)n2c(SCC(=O)Nc3cccc(Cl)c3)nnc2n1	·	·	·	·	26.7µM	?
Cc1cc(/C=N/Nc2nc(N3CCOCC3)nc(N3CCOCC3)n2)c(C)n1-c1ccccc1	–	–	–	35.5µM	–	·
Nc1nc(-c2ccccn2)nc(N)c1Cc1ccccc1F	–	–	–	–	–	4µM
Cc1ccccc1CSc1nnnn1-c1ccc(C(N)=O)cc1	·	–	·	·	–	·
CC(C)[C@H](NS(=O)(=O)c1cccc(Cl)c1)C(=O)OCC(=O)NC(=O)CN1CCCC1=O	·	·	25.1µM	·	13.4µM	?
Nc1c(/C=C2/C=CC(=O)C(O)=C2)c(=O)nc2sc(CC(=O)N3CCCC3)nn12	·	–	?	·	11µM	·
CCN(CC)CCCNC(=O)Cn1nc(C)n2c(cc3sccc32)c1=O	·	–	–	·	·	·
O=P(c1ccccc1)(c1ccccc1)c1nc(-c2ccc(Cl)cc2)oc1N1CCOCC1	–	–	–	3.2µM	–	–
Oc1c(CN2CCCCC2)cc(COCc2ccccc2)c2cccnc12	–	–	–	–	–	12.6µM
O=C(CSc1ncn[nH]1)c1cccc([N+](=O)[O-])c1	–	–	–	7.94µM	–	–
Cc1ccc(/C=C/C(=O)c2ccccc2O)cc1	–	–	–	–	–	–
CCOC(=O)c1c(C)[nH]c(C2=NNC(=NC3CC3)SC2)c1C	–	–	–	–	–	–
O=C(CCCl)Nc1cccc2cccnc12	·	·	–	·	·	·

Screening data deposited in PubChem BioAssay by National Center for Advancing Translational Sciences (NCATS).
